# Screens (PubChem BioAssay)
# FEN1 inh-1 – qHTS Assay for the Inhibitors of Human Flap endonuclease 1 (FEN1); P39748; Recombinant FEN1 flap cleavage, fluorescence, 15 min; Potency, µM (top dose mostly 114 µM), inactives show at the top dose activity change, negative = inhibition, hits mostly inhibitors; 390,000 tested, 0.35% active; further: on the % scale 0 is the no-effect control and ±100 the full control effect; nearly all actives have a fitted effect of over 65% in size
#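 Nuclease activity of 10 nM FEN1 was measured after 15 min of room-temperature exposure to titrated compounds, by adding 50 nM flap substrate and reading plates at 0 and 15 min.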
# RECQ1 helicase – qHTS Assay for Inhibitors of RecQ-Like Dna Helicase 1 (RECQ1); Potency, µM (titrated, usually from 57.3 µM), for inactives: at the top dose activity, negative = inhibition, most hits filed as inhibitors; AID 2549, 2010; RECQ1 DNA unwinding, red fluorescence kinetic read; ATP-dependent DNA helicase Q1 (Homo sapiens), P46063; 240,000 tested, 0.54% active;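 further: plate controls were vehicle for no effect and no enzyme for full effect; nearly all actives have a fitted effect of over 30% in size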
#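 RECQ1T1 50 nM; forked duplex (20 bp + 30-nt ss tails) 200 nM, ATP 2 mM final; pH 8.0, 2 mM MgCl2, 2.5 ug/ml poly(dI-dC); 15 min compound preincubation; discontinuous kinetic read over 2 h at RT.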
# BLM helicase inh-1 – qHTS Assay for Inhibitors of Bloom's syndrome helicase (BLM). RecQ-like DNA helicase BLM (Homo sapiens), P54132. recombinant BLM DNA unwinding, fluorescence dequenching. Potency, µM (highest dose often 56.1 µM), inactives show at the highest dose activity change, negative = inhibition, hits mostly inhibitors. 350,000 tested, 0.2% active;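 further: plate controls were vehicle for no effect and no enzyme for full effect; nearly all actives have a fitted effect of over 35% in size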
# L3MBTL1 block – qHTS Assay for the Inhibitors of L3MBTL1; Potency, µM (doses to about 57.1 µM), for inactives: at the highest dose activity, negative = inhibition, usual class: inhibitors; 230,000 tested, 0.66% active; AlphaScreen L3MBTL1–H3K9me1 peptide binding; AID 485360, 2010; further: on the % scale 0 is the no-effect control and ±100 the full control effect; nearly all actives have a fitted effect of over 60% in size
# Target sequence (Q9Y468 whole entry, looked up): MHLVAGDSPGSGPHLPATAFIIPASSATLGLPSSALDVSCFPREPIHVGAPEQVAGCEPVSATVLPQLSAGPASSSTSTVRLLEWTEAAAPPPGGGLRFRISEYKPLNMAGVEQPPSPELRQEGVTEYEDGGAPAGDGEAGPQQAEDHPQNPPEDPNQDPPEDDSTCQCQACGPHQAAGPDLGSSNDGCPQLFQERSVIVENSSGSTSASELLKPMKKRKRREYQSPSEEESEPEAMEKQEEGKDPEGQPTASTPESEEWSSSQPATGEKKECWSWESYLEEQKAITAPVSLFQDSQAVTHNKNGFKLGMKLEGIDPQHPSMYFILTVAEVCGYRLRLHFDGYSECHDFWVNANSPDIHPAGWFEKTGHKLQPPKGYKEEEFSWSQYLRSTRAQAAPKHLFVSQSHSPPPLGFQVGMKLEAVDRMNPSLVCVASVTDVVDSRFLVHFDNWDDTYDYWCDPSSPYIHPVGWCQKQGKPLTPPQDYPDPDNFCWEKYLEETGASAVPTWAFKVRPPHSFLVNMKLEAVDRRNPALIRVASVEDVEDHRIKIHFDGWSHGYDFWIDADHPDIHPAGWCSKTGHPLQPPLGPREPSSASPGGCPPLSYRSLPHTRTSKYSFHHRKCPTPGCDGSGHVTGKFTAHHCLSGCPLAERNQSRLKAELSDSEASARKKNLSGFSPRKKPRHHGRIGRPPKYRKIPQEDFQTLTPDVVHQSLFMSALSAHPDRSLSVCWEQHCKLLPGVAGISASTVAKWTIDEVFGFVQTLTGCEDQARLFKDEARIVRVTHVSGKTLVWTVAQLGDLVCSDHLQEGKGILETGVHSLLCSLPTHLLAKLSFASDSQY
#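 Displacement of a biotinylated histone H3(1-15) peptide monomethylated at Lys9 (75 nM) from L3MBTL1 (50 nM) was measured by AlphaScreen after a 30 min room-temperature compound incubation; cefsulodin titration served as intraplate control.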
# WRN helicase inh-1 – qHTS for Inhibitors of WRN Helicase; Bifunctional 3'-5' exonuclease/ATP-dependent helicase WRN (Homo sapiens), Q14191; WRN helicase unwinding, fluorescent forked duplex, kinetic; Potency, µM (doses to about 114 µM), for inactives: top-dose activity change, negative = inhibition, usual class: inhibitors; 360,000 tested, 0.46% active; further: on the % scale 0 is the no-effect control and ±100 the full control effect; nearly all actives have a fitted effect of over 55% in size
#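 Primary qHTS, 1536-well format. 20 nM WRN + compound, 15 min RT; start with 100 nM forked fluorophore/quencher duplex, 2 mM ATP (final); kinetic read ex 525/em 598 nm.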
# FEN1 inh-2 – qHTS Assay for the Inhibitors of FEN1: Confirmatory Assay for Cherry-picked Compounds; 880 tested, 79% active; AID 720498, 2013; Potency, µM, hits mostly inhibitors; shares compounds with FEN1 inh-1; FEN1 flap cleavage, TAMRA/BHQ2 fluorogenic DNA substrate; further: nearly all actives have a fitted effect of over 60% in size
# WRN helicase inh-2 – qHTS for Inhibitors of WRN Helicase: Confirmatory Assay for Cherry-picked Compounds; shares compounds with WRN helicase inh-1; Potency, µM (highest dose often 57.1 µM), inactives show top-dose activity, negative = inhibition, usual class: inhibitors; WRN helicase DNA unwinding, fluorescence kinetic; 610 tested, 63% active; further: nearly all actives have a fitted effect of over 65% in size
# TO DNA binding – qHTS for Inhibitors of WRN Helicase: Thiazole Orange DNA Binding Counterscreen; AID 720499, 2013; shares compounds with WRN helicase inh-1; thiazole orange DNA binding displacement, fluorescence; Potency, µM (series often up to 57.1 µM), for inactives: top-dose activity change, negative = inhibition, most hits filed as inhibitors; 610 tested, 10% active;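 further: drop in dye fluorescence marks compound binding to DNA; on the % scale 0 is the no-effect control and ±100 the full control effect; nearly all actives have a fitted effect of over 60% in size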
# BLM helicase inh-2 – qHTS for Inhibitors of WRN Helicase: BLM Helicase Counterscreen for WRN Inhibitors | shares compounds with WRN helicase inh-1 | Recombinant BLM helicase DNA unwinding, red fluorescence | Potency, µM (top dose mostly 57.1 µM), inactives show top-dose activity change, negative = inhibition, actives largely listed as inhibitors | 610 tested, 60% active; further: nearly all actives have a fitted effect of over 60% in size
# * = called active by the depositor; i = inactive; ? = inconclusive; nt = no result given; [ ] = another dose, or the depositor's remark. A selection: hits, their analogues and other compounds. The true share with any hit is near 0.99%. The call rests on the fitted dose curve; in most records, active means well fitted curve in the direction sought with a large enough effect; inconclusive means small, poorly fitted or top-dose-only effect, or another doubt; inactive means no such curve, though single readings can be large; an effect the other way counts as inactive or inconclusive. Potency means the concentration at half of the fitted maximal effect.
SMILES,FEN1 inh-1,RECQ1 helicase,BLM helicase inh-1,L3MBTL1 block,WRN helicase inh-1,FEN1 inh-2,WRN helicase inh-2,TO DNA binding,BLM helicase inh-2
O=C(O)/C(=C\c1ccc(Cl)cc1)c1ccc(S(=O)(=O)N2CCCC2)s1,3%,nt,nt,-1%,-16%,nt,nt,nt,nt
CC(C#CCN1CCCCC1)OCCOCc1ccccc1 (centres undefined),2%,-1%,-1%,9%,-4%,nt,nt,nt,nt
CCN(CC)c1ccc(N=C2C=CC(=O)C=C2NC(C)=O)cc1,?,nt,nt,nt,18µM*,nt,-13%,-11%,-23%
CCOc1cccc(CNc2ccc(O)cc2)c1OCc1ccc(Cl)cc1Cl,-11%,-24%,?,?,?,nt,-29%,-27%,?
CC(C)(C)NC(=O)COC(=O)c1ccccc1Oc1ccccc1,-2%,i,-4%,nt,3%,nt,nt,nt,nt
CCOC(=O)C1(CCCc2ccccc2)CCN(C(=O)C2CCCO2)CC1 (centres undefined),1%,i,0%,-5%,0%,nt,nt,nt,nt
O=C(Cn1ncn2nc(-c3cccs3)cc2c1=O)NCc1ccccc1Cl,15%,nt,-1%,nt,nt,nt,nt,nt,nt
Cn1cc(/C=C(\NC(=O)c2ccccc2Cl)C(=O)NCCCN2CCOCC2)c2ccccc21,22%,nt,3%,nt,-20%,nt,nt,nt,nt
CC(C)N(Cc1cn(C)nc1-c1cccc(Cl)c1)Cc1nccn1C,8%,13%,-6%,-10%,-4%,nt,nt,nt,nt
CCC(=O)N/C(N)=N/c1nc(C)c2cc(OC)ccc2n1,79µM*,-7%,88%,4%,44%,?,nt,nt,nt
O=C(Nc1cccc(C(=O)Nc2ccccc2C(=O)O)c1)c1cccc(Cl)c1,12%,nt,nt,nt,-23%,nt,nt,nt,nt
CN1CCC[C@H]1CCNc1ccc2c(=O)c3ccccc3n(C)c2c1,56µM*,nt,nt,nt,?,43*,nt,nt,nt
O=C1/C(=C\c2c(NCCOCCO)nc3ccccn3c2=O)SC(=S)N1Cc1ccco1,?,nt,-21%,-2%,22µM*,85*,nt,nt,nt
Cn1nc(-c2ccc(OCC(=O)Nc3ccc(Cl)cc3)cc2)c2ccccc2c1=O,?,nt,-11%,nt,nt,34*,nt,nt,nt
